How the values were obtained:
Assay in all cases: PBM binding z-score (relative to random genomic background probes); higher = stronger binding; sequences stand for … in GC…GCGATTGACAGCGTAGAATGAAGG
[1] = tested on: PPARg:RXRa DBDmut IVT, anti-RXR (DBD mutation: RXRa K156A/R161A, NR concentration 270 nM, RXRa partner concentration 90 nM)
Outline: (§1)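 Custom Agilent 4×180K protein-binding microarrays carried double-stranded probes, each with a 34-nt variable region. These regions held direct-repeat seeds, single-nucleotide variants, half-site ablations and random human genomic background sequences. Ligand-free nuclear receptor dimers were incubated on the arrays for 1 h, antibodies against each partner (one per run) detected binding, and scanned fluorescence was regression-normalized. Binding z-scores take the random background probes as reference.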

[2] = tested on: PPARg:RXRa IVT, anti-PPARg (NR concentration 270 nM, RXRa partner concentration 90 nM)
Outline: as §1

[3] = tested on: PPARg DBDmut:RXRa IVT, anti-PPARg (DBD mutation: PPARg1 K132A/R137A, NR concentration 270 nM, RXRa partner concentration 90 nM)
Outline: as §1

[4] = tested on: PPARg DBDmut IVT, anti-PPARg (DBD mutation: PPARg1 K132A/R137A, NR concentration 270 nM)
Outline: as §1

[5] = tested on: PPARg homodimer (NR concentration 180 nM)
Outline: as §1

[6] = tested on: PXR:RXRa (NR concentration 270 nM, RXRa partner concentration 90 nM)
Outline: as §1

[7] = tested on: PXR homodimer (NR concentration 270 nM)
Outline: as §1

[8] = tested on: RARa:RXR (NR concentration 270 nM, RXRa partner concentration 90 nM)
Outline: as §1

[9] = tested on: RARa homodimer (NR concentration 270 nM)
Outline: as §1

[10] = tested on: RARb:RXRa (NR concentration 270 nM, RXRa partner concentration 90 nM)
Outline: as §1

[11] = tested on: RARb homodimer (NR concentration 270 nM)
Outline: as §1

[12] = tested on: RARg:RXRa (NR concentration 270 nM, RXRa partner concentration 90 nM)
Outline: as §1

[13] = tested on: RARg homodimer (NR concentration 270 nM)
Outline: as §1

[14] = tested on: RXRa DBDmut IVT, anti-RXR (DBD mutation: RXRa K156A/R161A, NR concentration 90 nM)
Outline: as §1

[15] = tested on: RXRa homodimer (NR concentration 180 nM)
Outline: as §1

[16] = tested on: THRa:RXRa (NR concentration 90 nM, RXRa partner concentration 90 nM)
Outline: as §1

[17] = tested on: THRa homodimer (NR concentration 90 nM)
Outline: as §1

[18] = tested on: VDR:RXRa (NR concentration 270 nM, RXRa partner concentration 90 nM)
Outline: as §1

[19] = tested on: VDR homodimer (NR concentration 270 nM)
Outline: as §1

Row | Sequence | PBM binding z-score [1] | PBM binding z-score [2] | PBM binding z-score [3] | PBM binding z-score [4] | PBM binding z-score [5] | PBM binding z-score [6] | PBM binding z-score [7] | PBM binding z-score [8] | PBM binding z-score [9] | PBM binding z-score [10] | PBM binding z-score [11] | PBM binding z-score [12] | PBM binding z-score [13] | PBM binding z-score [14] | PBM binding z-score [15] | PBM binding z-score [16] | PBM binding z-score [17] | PBM binding z-score [18] | PBM binding z-score [19]
1 | ATCGAAAGGTCTTGAGGTGAGTATACAGAAAGGC | -0.431 | 1.56 | 0.61 | 0.602 | 0.325 | 0.409 | -0.368 | 1.43 | 0.103 | 2.13 | 1.41 | 1.77 | 1.87 | -0.483 | 1.48 | 2.34 | 1.21 | 0.496 | -0.0653
2 | CCTACAGGGTCAGCTAGGCCAGAGTAGGGACGGC | 0.563 | 1.44 | -0.42 | -1.17 | 1.25 | 1.92 | -0.627 | 2.68 | -0.295 | 4.03 | 3.06 | 4.32 | 4.38 | 1.01 | 4.59 | 3.02 | 0.663 | 3.53 | 0.899
3 | TCTTGTAGATCAAGCAGGTTATGAAAGCCTGAGT | 1.29 | 0.311 | 0.244 | 0.263 | -0.854 | 0.4 | 0.201 | 0.334 | -0.519 | 0.176 | -0.0622 | 0.0667 | -0.307 | 0.366 | 0.465 | 0.302 | -0.815 | 0.521 | -0.186
4 | ACCAGCAGGCCAAGTTTGGGTCACTCAAACAAAG | -0.512 | 0.814 | -0.754 | -1.36 | 0.25 | 0.747 | -0.419 | 1.27 | -0.97 | 1.89 | 2.33 | 2.44 | 1.51 | -0.217 | 0.731 | 2.61 | 0.952 | 0.61 | 0.435
5 | GCTAGTTGGTCAGTAAAAGGTCACACAGCGGTCG | 1.19 | 2.6 | -0.374 | -0.109 | 8.6 | 5.42 | 1.17 | 6.43 | 4.55 | 4.32 | 4.98 | 5.92 | 5.1 | 0.686 | 5.48 | 3.67 | 1.78 | 3.95 | 2.18
6 | CATACAGGGTCAGCTAGGCCTGAGTAGGGACGGC | 1.1 | 2.26 | 0.675 | -0.0533 | 1.27 | 1.8 | -0.411 | 3.27 | 0.583 | 3.86 | 2.93 | 4.26 | 4.49 | 1.02 | 4.15 | 2.71 | 0.977 | 2.61 | 0.628
